Compounds without any hit were thinned out: in the full panel of roughly 79,000, 15% have a hit. Activity calls are given as the source filed them. No stated cut-off is given here; in the data, active means growth inhibition above about 70%; inactive means the rest.
Experiments:
[1] = NCI Yeast Anticancer Drug Screen. Data for the rad52 strain (AID 147);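 further: 0% = growth of vehicle-treated control cultures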; conditions: S. cerevisiae rad52 mutant growth inhibition, active compounds read high
Summary of the method: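 Inhibition of yeast growth, referenced to vehicle controls, was the measured output for a strain with defective DNA damage repair.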

[2] = NCI Yeast Anticancer Drug Screen. Data for the wt1 strain (AID 149);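 further: 0% = growth of vehicle-treated wt1 cultures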; conditions: S. cerevisiae wt1 strain (SPY 50644) growth inhibition, active compounds read high
Summary of the method: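 Measured: growth of wt1 yeast under compound versus vehicle treatment, reported as inhibition.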

[3] = NCI Yeast Anticancer Drug Screen. Data for the rad50EPP+ strain (AID 151);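 further: 0% = growth of vehicle-treated control cultures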; conditions: S. cerevisiae rad50 mutant strain, active compounds read high
Summary of the method: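 Genetically defined yeast (rad50EPP+, DNA damage repair alteration) is grown with compound, and inhibition of growth is expressed relative to vehicle-treated controls.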

[4] = NCI Yeast Anticancer Drug Screen. Data for the mgt1 strain (AID 153); conditions: S. cerevisiae mgt1 mutant growth inhibition, active compounds read high
Summary of the method: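 In the mgt1 strain, test compounds were added and growth inhibition was determined relative to vehicle-treated controls.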

[5] = NCI Yeast Anticancer Drug Screen. Data for the rad50 strain (AID 155);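 further: 0% = growth of vehicle-only cultures of the same strain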; conditions: S. cerevisiae rad50 strain growth inhibition, active compounds read high
Summary of the method: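 Growth of the mutant yeast was measured after compound exposure and referenced to vehicle-treated cultures.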

[6] = NCI Yeast Anticancer Drug Screen. Data for the mec2-1 strain (AID 157); conditions: S. cerevisiae mec2-1 strain, active compounds read high
Summary of the method: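 Each compound was tested on mec2-1 yeast, a strain altered in DNA damage repair or cell cycle control. Growth inhibition is reported relative to vehicle.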

[7] = NCI Yeast Anticancer Drug Screen. Data for the rad14 strain (AID 159);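 further: 0% = growth of vehicle-treated control cultures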; conditions: S. cerevisiae rad14 strain growth inhibition, active compounds read high
Summary of the method: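 Here, inhibition of yeast growth was measured after compound exposure, using a strain with a genetic defect in DNA damage repair and vehicle-treated cultures as the reference.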

[8] = NCI Yeast Anticancer Drug Screen. Data for the sgs1 mgt1 strain (AID 161);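 further: 0% = growth of cultures given vehicle only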; conditions: S. cerevisiae sgs1 mgt1 strain, active compounds read high
Summary of the method: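 Inhibition of yeast growth, normalised to vehicle-treated controls, is reported for a strain bearing genetic alterations in DNA damage repair.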

[9] = NCI Yeast Anticancer Drug Screen. Data for the CLN2oe strain (AID 163);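 further: 0% = growth of vehicle-only control cultures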; conditions: S. cerevisiae CLN2oe strain, active compounds read high
Summary of the method: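 First, the altered yeast strain was treated with each compound; second, its growth was measured; finally, inhibition was derived by comparison with vehicle controls.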

[10] = NCI Yeast Anticancer Drug Screen. Data for the cln2 rad14 strain (AID 165);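 further: 0% = growth equal to vehicle treated cultures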; conditions: S. cerevisiae cln2 rad14 strain, active compounds read high
Summary of the method: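 Test compounds were added to cln2 rad14 yeast cultures; inhibition of growth was then determined by comparison with vehicle treatment.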

[11] = NCI Yeast Anticancer Drug Screen. Data for the bub3 strain (AID 167); conditions: S. cerevisiae bub3 mutant strain, active compounds read high
Summary of the method: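 Whole-cell yeast assay. The mutant strain was incubated with compounds, and growth inhibition was determined by comparison with vehicle-treated cells.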

[12] = NCI Yeast Anticancer Drug Screen. Data for the wt2 strain (AID 169);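 further: 0% = growth of vehicle-treated yeast cultures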; conditions: S. cerevisiae wt2 strain growth inhibition, active compounds read high
Summary of the method: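 The panel's yeast strains carry defined changes in DNA repair or cell cycle genes. Each strain is grown with compound, and growth loss is scored relative to vehicle.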

[13] = NCI Yeast Anticancer Drug Screen. Data for the mlh1 strain (AID 171);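 further: 0% = growth of vehicle-treated control cultures of the same strain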; conditions: S. cerevisiae mlh1 strain growth inhibition, active compounds read high
Summary of the method: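 Inhibition values reflect reduced yeast growth in the presence of compound, referenced to vehicle controls, using a strain chosen for its alteration in DNA repair or cell cycle control.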

[14] = NCI Yeast Anticancer Drug Screen. Data for the sgs1 strain (AID 173);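 further: 0% = growth of vehicle-only control cultures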; conditions: S. cerevisiae sgs1 mutant, active compounds read high
Summary of the method: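 Vehicle-treated cultures served as reference for growth inhibition of a yeast strain altered in DNA damage repair or cell cycle control after compound exposure.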

[15] = NCI Yeast Anticancer Drug Screen. Data for the mlh1 rad18 strain (AID 175); conditions: S. cerevisiae mlh1 rad18 strain growth inhibition, active compounds read high
Summary of the method: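 Inhibition values reflect reduced growth of mutant yeast versus vehicle-treated controls following compound exposure; the mutations affect DNA damage repair.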

[16] = NCI Yeast Anticancer Drug Screen. Data for the rad18 strain (AID 177); conditions: S. cerevisiae rad18 mutant growth inhibition, active compounds read high
Summary of the method: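 Steps: expose repair-mutant yeast to compound; measure growth; express as inhibition relative to vehicle control.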

[17] = at 5.0 µM (retest, dose inferred, filed as 0.5)
[18] = at 50.0 µM (retest, dose inferred, filed as 5.0)

Measured: growth inhibition

O=C(NCCCl)Sc1ccc(Cl)cc1
active: [1]; at 100.0 µM 99% | [2]; at 100.0 µM 80% | [3]; at 100.0 µM 90% | [4]; at 100.0 µM 71% | [5]; [18] 85% | [5]; at 50.0 µM 95.2% | [5]; at 100.0 µM 98% | [6]; [18] 82% | [6]; at 50.0 µM 99.3% | [6]; at 100.0 µM 85% | [7]; at 100.0 µM 75% | [8]; at 50.0 µM 84.5% | [11]; [18] 84% | [11]; at 50.0 µM 96.2% | [11]; at 100.0 µM 91% | [12]; at 100.0 µM 92% | [13]; at 100.0 µM 93% | [14]; at 100.0 µM 90% | [15]; [18] 84% | [15]; at 50.0 µM 97.8% | [16]; at 100.0 µM 93%
inactive: [1]; at 1.2 µM 3% | [1]; at 3.7 µM 7% | [1]; at 11.0 µM 10% | [1]; at 33.0 µM 55% | [2]; at 1.2 µM -3% | [2]; at 3.7 µM -3% | [2]; at 11.0 µM 0% | [2]; at 33.0 µM 21% | [3]; at 1.2 µM 3% | [3]; at 3.7 µM 7% | [3]; at 11.0 µM 22% | [3]; at 33.0 µM 56% | [4]; at 1.2 µM 1% | [4]; at 3.7 µM -2% | [4]; at 11.0 µM -2% | [4]; at 33.0 µM 30% | [5]; at 1.2 µM 4% | [5]; at 3.7 µM -7% | [5]; [17] -166% | [5]; at 11.0 µM 7% | [5]; at 33.0 µM 55% | [6]; at 1.2 µM 1% | [6]; at 3.7 µM 1% | [6]; [17] -52% | [6]; at 11.0 µM -10% | [6]; at 33.0 µM 13% | [7]; at 1.2 µM -1% | [7]; at 3.7 µM -7% | [7]; at 11.0 µM 2% | [7]; at 33.0 µM 33% | [8]; [17] -65% | [8]; [18] 53% | [9]; at 1.2 µM -1% | [9]; at 3.7 µM -2% | [9]; at 11.0 µM -2% | [9]; at 33.0 µM 9% | [9]; at 100.0 µM 60% | [10]; [17] -67% | [10]; [18] 8% | [10]; at 50.0 µM 42.8% | [11]; at 1.2 µM 2% | [11]; at 3.7 µM 0% | [11]; [17] -71% | [11]; at 11.0 µM 1% | [11]; at 33.0 µM 29% | [12]; at 1.2 µM 1% | [12]; at 3.7 µM 0% | [12]; at 11.0 µM 0% | [12]; at 33.0 µM 30% | [13]; at 1.2 µM -5% | [13]; at 3.7 µM 1% | [13]; at 11.0 µM 2% | [13]; at 33.0 µM 19% | [14]; at 1.2 µM 0% | [14]; at 3.7 µM 13% | [14]; at 11.0 µM 22% | [14]; at 33.0 µM 60% | [15]; [17] -141% | [16]; at 1.2 µM 0% | [16]; at 3.7 µM 3% | [16]; at 11.0 µM 5% | [16]; at 33.0 µM 44%

COc1cc(C2c3cc4c(cc3OC(OC(C)=O)C2C)OCO4)cc(OC)c1OC (stereo unspecified)
inactive: [1]; at 1.2 µM -1% | [1]; at 3.7 µM -2% | [1]; at 11.0 µM -2% | [1]; at 33.0 µM -5% | [2]; at 1.2 µM -2% | [2]; at 3.7 µM -3% | [2]; at 11.0 µM -5% | [2]; at 33.0 µM -11% | [2]; at 100.0 µM 56% | [3]; at 1.2 µM -3% | [3]; at 3.7 µM -1% | [3]; at 11.0 µM 1% | [3]; at 33.0 µM -1% | [3]; at 100.0 µM 5% | [4]; at 1.2 µM -2% | [4]; at 3.7 µM -1% | [4]; at 11.0 µM -10% | [4]; at 33.0 µM -12% | [4]; at 100.0 µM 43% | [5]; at 1.2 µM -1% | [5]; at 3.7 µM -1% | [5]; [17] 1% | [5]; at 11.0 µM -5% | [5]; at 33.0 µM -5% | [5]; [18] 49% | [5]; at 50.0 µM -0.3% | [6]; at 1.2 µM -6% | [6]; at 3.7 µM 0% | [6]; [17] -4% | [6]; at 11.0 µM -1% | [6]; at 33.0 µM -5% | [6]; [18] 5% | [6]; at 50.0 µM 2.6% | [6]; at 100.0 µM 56% | [7]; at 1.2 µM -3% | [7]; at 3.7 µM -4% | [7]; at 11.0 µM -11% | [7]; at 33.0 µM -10% | [7]; at 100.0 µM 52% | [8]; [17] -8% | [8]; [18] 29% | [8]; at 50.0 µM -4.55% | [9]; at 1.2 µM -7% | [9]; at 3.7 µM -7% | [9]; at 11.0 µM -18% | [9]; at 33.0 µM -13% | [10]; [17] -14% | [10]; [18] 3% | [10]; at 50.0 µM -13.1% | [11]; at 1.2 µM 5% | [11]; at 3.7 µM 5% | [11]; [17] 17% | [11]; at 11.0 µM 22% | [11]; at 33.0 µM 38% | [11]; [18] 58% | [11]; at 50.0 µM 35.6% | [12]; at 1.2 µM -2% | [12]; at 3.7 µM -5% | [12]; at 11.0 µM -6% | [12]; at 33.0 µM -13% | [12]; at 100.0 µM 66% | [13]; at 1.2 µM -2% | [13]; at 3.7 µM -5% | [13]; at 11.0 µM -2% | [13]; at 33.0 µM -7% | [13]; at 100.0 µM 69% | [14]; at 1.2 µM -3% | [14]; at 3.7 µM -2% | [14]; at 11.0 µM -3% | [14]; at 33.0 µM -3% | [15]; [17] -4% | [15]; [18] 23% | [15]; at 50.0 µM -2.5% | [16]; at 1.2 µM -3% | [16]; at 3.7 µM -4% | [16]; at 11.0 µM 1% | [16]; at 33.0 µM 5%
active: [1]; at 100.0 µM 82% | [5]; at 100.0 µM 77% | [9]; at 100.0 µM 72% | [11]; at 100.0 µM 89% | [14]; at 100.0 µM 79% | [16]; at 100.0 µM 85%

Reference: PubChem BioAssay (NCI)
